Laboratory results reported in PubChem BioAssay (Tox21).
Records with an inconclusive call do not appear. Active and inactive are the calls of the source. Unless noted, calls follow the shape of the dose curve; as a rule, active = well fitted curve in the direction sought with a large enough effect in the repeat runs; inconclusive = weak or mixed curves; inactive = no such curve, though single readings can be large; an effect the other way counts as inactive or inconclusive.

Key:
[1] = qHTS assay to identify small molecule antagonists of the estrogen related receptor signaling pathway with the pleiotropic PPARgamma coactivator (PGC) from Tox21 10K library - cell viability counter screen (AID 1224840; active = well fitted cell-killing curve with a large enough effect in the repeat runs, not every such curve was filed as active; also: nearly all actives have a fitted effect of over 40% in size)
Procedure, shortened: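 PGC/ERR cells were seeded at 2,000 cells/well and left 6 hours at 37 C/5% CO2 before pin-tool addition of compounds in DMSO. After 17.5 hours at 37 C, CellTiter-Fluor was added and fluorescence read 30 minutes later.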

[2] = target: Thyrotropin receptor (Homo sapiens) (UniProt P16473); assay: qHTS assay to identify small molecule agonists of the thyroid stimulating hormone receptor (TSHR) signaling pathway (AID 1224843; calls by dose curve; also: nearly all actives have a fitted effect of over 45% in size)
Procedure, shortened: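 Steps: seed 800 TSHR-HEK293 cells per well; add test compound and hold 30 min at ambient temperature; dispense cAMP-d2 then anti-cAMP cryptate; incubate 1 h at ambient; measure fluorescence intensity.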

[3] = qHTS assay to identify small molecule agonists of the hypoxia (HIF-1) signaling pathway - cell viability counter screen (AID 1224844; calls by dose curve; also: nearly all actives have a fitted effect of over 50% in size)
Procedure, shortened: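 HRE-bla ME-180 cells in medium with 0.5% dialyzed FBS were preincubated 5 hrs at 37C, exposed to compounds for 17 hrs, then viability was read as CellTiter-Glo luminescence after 30 min at room temperature, in the reporter wells.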

[4] = qHTS assay to identify small molecule agonists of H2AX (AID 1224845; active = well fitted activation curve with a large enough effect in the signal ratio in the repeat runs, not every such curve was filed as active; the % refers to the signal ratio)
Procedure, shortened: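 Wild-type CHO-K1 cells, plated overnight, exposed 3hr at 37C to 15 concentrations (0.76% DMSO final). Lysed, then HTRF anti-pH2AX (S139) cryptate and anti-H2AX-d2 antibodies, 24 hr room temperature; 665/620 nm emission read.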

[5] = qHTS assay to identify small molecule agonists of H2AX - cell viability counter screen (AID 1224847; calls by dose curve; also: top concentration of the series differs between compounds; nearly all actives have a fitted effect of over 30% in size)
Procedure, shortened: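 After overnight plating of 1000 CHO-K1 cells per well, a 15-concentration compound series was applied for 3 hr at 37C. Luminescence from CellTiter-Glo, read following 30 min at room temperature, reflected cell viability.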

[6] = qHTS RealTime-Glo MT Cell Viability Assay in HepG2 cells - 24 hour (AID 1224867); also: nearly all actives have a fitted effect of over 50% in size
Procedure, shortened: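 Compound treatment began 5 h after plating HepG2 cells (600/well) with NanoLuc luciferase and prosubstrate. Plates stayed at 37 C for 40 h; luminescence was captured at six time points, 0 h through 40 h.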

[7] = qHTS RealTime-Glo MT Cell Viability Assay in HEK293 cells - 32 hour (AID 1224868); also: top concentration of the series differs between compounds; nearly all actives have a fitted effect of over 50% in size
Procedure, shortened: (§1)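 Quantitative high-throughput screen of the Tox21 10K library in HEK293: cells and RealTime-Glo reagents plated together, compound added at 5 h, luminescence monitored through 40 h at 37 C.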

[8] = A CellTox Green Cytotoxicity Assay to monitor cytotoxicity in HEK293 cells - 0 hour (AID 1224869); also: nearly all actives have a fitted effect of over 50% in size
Procedure, shortened: (§2)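 HEK293 cells premixed with CellTox Green dye were seeded at 600 cells/well and left 5 h at 37 C/5% CO2 before pin transfer of 23 nL compound in DMSO. Fluorescence from dye bound to dead-cell DNA was read during 40 h treatment.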

[9] = qHTS RealTime-Glo MT Cell Viability Assay in HepG2 cells - 40 hour (AID 1224870); also: nearly all actives have a fitted effect of over 50% in size
Procedure, shortened: (§3)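 HepG2 cells (600/well) mixed with RealTime-Glo MT reagent, settled 5 h at 37 C/5% CO2 before compound addition. Nonlytic NanoLuc luminescence from viable-cell prosubstrate reduction read repeatedly during 40 h treatment at 37 C.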

[10] = A CellTox Green Cytotoxicity Assay to monitor cytotoxicity in HEK293 cells - 40 hour (AID 1224871); also: nearly all actives have a fitted effect of over 45% in size
Procedure, shortened: as §2

[11] = qHTS RealTime-Glo MT Cell Viability Assay in HEK293 cells - 16 hour (AID 1224872)
Procedure, shortened: as §1

[12] = qHTS RealTime-Glo MT Cell Viability Assay in HepG2 cells - 8 hour (AID 1224873); also: nearly all actives have a fitted effect of over 55% in size
Procedure, shortened: as §3

[13] = qHTS RealTime-Glo MT Cell Viability Assay in HEK293 cells - 40 hour (AID 1224874); settings: RealTime-Glo luminescence; max response: stronger effect = lower value; also: nearly all actives have a fitted effect of over 50% in size
Procedure, shortened: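 HEK293 cells mixed with RealTime-Glo reagents (NanoLuc plus cell-permeant prosubstrate) at 600 cells/well, preincubated 5 h at 37 C/5% CO2, then given 23 nL compound in DMSO. Nonlytic luminescence from viable cells was read at 0, 8, 16, 24, 32 and 40 h.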

[14] = A CellTox Green Cytotoxicity Assay to monitor cytotoxicity in HEK293 cells - 24 hour (AID 1224875); also: series mostly up to about 77 µM; nearly all actives have a fitted effect of over 45% in size
Procedure, shortened: as §2

[15] = qHTS assay to identify small molecule agonists of the hypoxia (HIF-1) signaling pathway (AID 1224846; active = well fitted activation curve with a large enough effect in the signal ratio in the repeat runs, not every such curve was filed as active; the % refers to the signal ratio)
Procedure, shortened: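 HRE-bla ME-180 cells (beta-lactamase reporter under hypoxia response element) were plated at 2,000 cells/well in medium with 0.5% dialyzed FBS, rested 5 hrs, then given compounds in DMSO for 17 hrs at 37C, 5% CO2. Reporter induction was read with CCF4-AM FRET substrate.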

[16] = qHTS assay to identify small molecule antagonists of the estrogen related receptor (ERR) signaling pathway from Tox21 library (AID 1224848); also: nearly all actives have a fitted effect of over 50% in size
Procedure, shortened: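 Luminescent reporter read-out (ONE-Glo) from NTP's ERR cell line after 18 h treatment at 37 C with DMSO-dissolved Tox21 compounds; cells pre-plated 6 h beforehand at 2,000 per well.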

[17] = qHTS assay to identify small molecule agonists of the estrogen related receptor (ERR) signaling pathway from Tox21 library (AID 1224849; calls by dose curve; also: nearly all actives have a fitted effect of over 15% in size)
Procedure, shortened: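 ERR reporter cell line (NTP) seeded, rested 6 h at 37 C/5% CO2, then pinned with Tox21 compounds in DMSO. After 18 h at 37 C, ONE-Glo luciferase luminescence was read following 30 min at room temperature.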
% is scaled to controls: 0 for no effect and ±100 for the full control effect.

Thyrotropin receptor (Homo sapiens), sequence (P16473 whole entry, looked up): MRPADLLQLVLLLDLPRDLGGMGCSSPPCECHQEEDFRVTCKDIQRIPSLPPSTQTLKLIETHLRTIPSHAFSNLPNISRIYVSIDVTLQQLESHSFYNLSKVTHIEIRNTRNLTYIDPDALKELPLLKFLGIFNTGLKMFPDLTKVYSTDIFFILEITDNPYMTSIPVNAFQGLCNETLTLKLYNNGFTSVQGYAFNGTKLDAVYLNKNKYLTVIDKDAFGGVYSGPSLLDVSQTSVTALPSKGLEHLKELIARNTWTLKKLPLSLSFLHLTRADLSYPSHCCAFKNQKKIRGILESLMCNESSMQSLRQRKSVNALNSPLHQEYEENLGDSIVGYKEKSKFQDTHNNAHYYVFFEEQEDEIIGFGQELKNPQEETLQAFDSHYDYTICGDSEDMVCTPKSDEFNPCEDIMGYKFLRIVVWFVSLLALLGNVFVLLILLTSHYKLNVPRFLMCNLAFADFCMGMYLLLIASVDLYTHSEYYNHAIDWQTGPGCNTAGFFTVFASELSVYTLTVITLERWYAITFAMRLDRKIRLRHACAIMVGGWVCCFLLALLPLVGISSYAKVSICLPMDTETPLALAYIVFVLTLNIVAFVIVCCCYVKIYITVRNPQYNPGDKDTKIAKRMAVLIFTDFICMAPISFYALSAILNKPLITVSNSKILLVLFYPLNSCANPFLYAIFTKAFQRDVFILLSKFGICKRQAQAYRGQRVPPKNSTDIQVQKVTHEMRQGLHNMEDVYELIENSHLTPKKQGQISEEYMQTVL

N#CCCOCCOCCC#N
inactive: outcome [1] | outcome [2] | outcome [3] | outcome [4] | Potency [5] | outcome [6] | Potency [7] | Potency [8] | outcome [9] | Potency [10] | Potency [11] | outcome [12] | max response [13] 9.79% | Potency [14]

CCN1CN(CC)CN(CC)C1
inactive: outcome [1] | outcome [2] | outcome [3] | outcome [4] | outcome [15] | outcome [6] | Potency [7] | Potency [8] | outcome [9] | Potency [10] | Potency [11] | outcome [12] | max response [13] 4.59% | Potency [14]

Nc1cc(S(=O)(=O)O)ccc1S(=O)(=O)O
inactive: outcome [1] | outcome [2] | outcome [3] | outcome [4] | Potency [5] | outcome [6] | Potency [7] | Potency [8] | outcome [9] | Potency [10] | Potency [11] | outcome [12] | max response [13] 21%

CCCCC(=O)N(C)C
inactive: outcome [1] | outcome [2] | outcome [3] | outcome [4] | Potency [5] | outcome [6] | Potency [7] | Potency [8] | outcome [9] | Potency [10] | Potency [11] | max response [13] 1.13% | Potency [14]

NCCc1ccn[nH]1
inactive: outcome [1] | outcome [2] | outcome [3] | outcome [4] | Potency [5] | outcome [6] | Potency [7] | Potency [8] | outcome [9] | Potency [10] | Potency [11] | max response [13] 6.3% | Potency [14]

O=S(=O)(O)c1cc(O)ccc1O
inactive: outcome [1] | outcome [2] | outcome [3] | Potency [16] | outcome [17] | outcome [6] | Potency [7] | Potency [8] | outcome [9] | Potency [10] | Potency [11] | max response [13] 9.53% | Potency [14]

Cc1nc2ccccc2c(=O)o1
inactive: outcome [1] | outcome [2] | outcome [3] | outcome [4] | Potency [5] | outcome [6] | Potency [7] | Potency [8] | outcome [9] | Potency [11] | outcome [12] | max response [13] 5.55% | Potency [14]

Nc1cc(C(=O)O)ccc1Cl
inactive: outcome [1] | outcome [2] | outcome [3] | outcome [4] | Potency [5] | outcome [6] | Potency [7] | Potency [8] | outcome [9] | Potency [10] | Potency [11] | outcome [12] | max response [13] 6.48%

O=c1[nH]c(=O)c2[nH]c(=O)[nH]c2[nH]1
inactive: viability change, negative = cytotoxic [1] -2.62% [at 8.39 µM] | activation [2] 0.91% [at 8.39 µM] | activity change, negative = cytotoxicity [3] 3.89% [at 6.97 µM] | activation (H2AX phosphorylation) [4] 0.259% [at 14 µM] | activation [15] 0.359% [at 7.01 µM] | activity change, negative = cytotoxicity [5] -1.7% [at 14 µM] | activity change, negative = cytotoxicity [6] 1.41% [at 6.97 µM] | activity change, negative = cytotoxic [7] 9.11% [at 6.97 µM] | cytotoxicity [8] -14.8% [at 6.97 µM] | cytotoxicity increase [10] -13.3% [at 6.97 µM] | activity change, negative = cytotoxicity [11] 9.21% [at 6.97 µM] | max response [13] 10.6% | activity change [14] -9.62% [at 6.97 µM, stronger effect = higher value]

O=C(O)Cc1cccc(-c2cc(CCCCCCc3ccc(O[C@H]4O[C@H](CO)[C@@H](O)[C@H](O)[C@@H]4O)c(-c4cccc(CC(=O)O)c4)c3)ccc2O[C@H]2O[C@H](CO)[C@@H](O)[C@H](O)[C@@H]2O)c1
inactive: viability change, negative = cytotoxic [1] -0.865% [at 0.349 µM] | activation [2] 2.03% [at 0.349 µM] | activity change, negative = cytotoxicity [3] 6.42% [at 0.29 µM] | activation (H2AX phosphorylation) [4] 0.108% [at 0.582 µM] | activity change, negative = cytotoxicity [5] -1.18% [at 0.582 µM] | activity change, negative = cytotoxicity [6] 2.07% [at 0.29 µM] | activity change, negative = cytotoxic [7] 4.81% [at 0.29 µM] | cytotoxicity [8] 3% [at 0.29 µM] | cytotoxicity increase [10] -17.8% [at 0.29 µM] | activity change, negative = cytotoxicity [11] 3.33% [at 0.29 µM] | max response [13] -2.4% | activity change [14] -8.86% [at 0.29 µM, stronger effect = higher value]

C=C(C)C(=O)OC1CC(C)CC(C)(C)C1 (stereo not drawn)
inactive: outcome [1] | outcome [2] | outcome [3] | outcome [4] | outcome [15] | Potency [5] | outcome [6] | Potency [7] | Potency [8] | outcome [9] | Potency [10] | Potency [11] | max response [13] 3.29% | Potency [14]

CC1=CC[C@H](CC=O)C1(C)C
inactive: outcome [1] | outcome [2] | outcome [3] | outcome [4] | outcome [15] | Potency [5] | outcome [6] | Potency [7] | outcome [9] | Potency [10] | Potency [11] | outcome [12] | max response [13] 1.6% | Potency [14]

COC(OC)C(C)c1ccccc1 (stereo not drawn)
inactive: outcome [1] | outcome [2] | outcome [3] | outcome [4] | Potency [5] | outcome [6] | Potency [7] | outcome [9] | Potency [10] | Potency [11] | outcome [12] | max response [13] 5.02%

CC(=O)N(CC(O)CO)c1c(I)c(C(=O)NCC(O)CO)c(I)c(C(=O)NCC(O)CO)c1I (stereo not drawn)
inactive: outcome [1] | outcome [3] | outcome [4] | outcome [15] | Potency [5] | outcome [6] | Potency [7] | outcome [9] | Potency [10] | Potency [11] | outcome [12] | max response [13] 6.97%

CCCC(C)CC (stereo not drawn)
inactive: outcome [1] | outcome [2] | outcome [4] | Potency [5] | outcome [6] | Potency [7] | Potency [8] | outcome [9] | Potency [10] | Potency [11] | outcome [12] | max response [13] 1.42% | Potency [14]

COCC(=O)Nc1c(I)c(C(=O)NCC(O)CO)c(I)c(C(=O)N(C)CC(O)CO)c1I (stereo not drawn)
inactive: outcome [1] | outcome [2] | outcome [4] | Potency [5] | outcome [6] | Potency [8] | outcome [9] | Potency [10] | outcome [12] | Potency [14]

CC(C)COC(=O)CCCCC(=O)OCC(C)C
inactive: outcome [1] | outcome [3] | outcome [4] | outcome [15] | Potency [5] | outcome [6] | Potency [7] | Potency [8] | Potency [10] | Potency [11] | max response [13] -8.63% | Potency [14]
